Assay results taken from PubChem BioAssay (EPA / NIEHS).
Active and inactive are the calls of the source. How the source made its calls: active means hit-call score of the fitted dose curve at least 0.9, where 1 is the maximum; inactive means score below 0.9.

Assay: CCTE_Mundy_HCI_Cortical_NOG_NeuriteLength: CCTE's Neurite Outgrowth Assay in rat cortical cells for Neurite Length, Mundy Lab (AID 2284213);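 on AC50: neurites imaged about 48 to 50 h after chemical exposure began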
Protocol: CCTE_Mundy_HCI_Cortical_NOG is a multiplexed, cell-based-readout assay that uses rat primary cortical cells with measurements taken at 50.33 hours after chemical dosing in a microplate: 96-well plate.CCTE_Mundy_HCI_Cortical_NOG_NeuriteLength is one of four components of the CCTE_Mundy_HCI_Cortical_NOG assay. It measures neurite outgrowth related to the neurite length using High Content Imaging of fluorescently labelled markers.[…] Using a type of morphology reporter, loss -of-signal activity can be used to understand developmental effects.
Exposure starts 2 hours post-plating by adding 10 ul of the working solution to 90 ul of media in the wells for a 1/10 dilution. Forty-eight hours after chemical treatment cells are fixed by direct addition of 100 ul of warm (37C) Dulbecco's phosphate buffered saline (DPBS) fixative solution containing 8% paraformaldehyde, 8% sucrose, and 0.1% of 3 mg/ml Hoechst 33342 into each well. Primary antibodies are prepared by dilution in Immunocytochemical Staining Buffer (ISB), 10X Dulbecco's PBS, 0.1% Saponin, 5% Bovine Serum Albumin, 0.5% NaN3 (Sodium Azide) and betaIII-tubulin (rabbit anti-betaIII-tubulin, 1:800) followed by Alexa Fluor-488 secondary (1:500) to label neuronal cell bodies and neurites. A Cellomics ArrayScan VTi HCS Reader is used for automated image acquisition and analysis of neurite outgrowth.

Compound	outcome	AC50
F	inactive	–
CCCCCC=C(C)C(CC)CCO (stereo not given)	inactive	–
Cc1[nH]n(C)c(=O)c1C(=O)c1ccc(C(F)(F)F)cc1S(C)(=O)=O	inactive	–
CC(=O)N[C@@H](CC(=O)O)C(=O)O	inactive	–
C[C@@H]1CC[C@@H](C(C)(C)O)[C@H](O)C1	inactive	–
CCc1ccccc1	inactive	–
CC(C)c1nn(C(=O)NC(C)(C)C)c(=O)n1N	inactive	–
[Li+]	inactive	–
CN(C)CCCn1cc(C2=C(c3c[nH]c4ccccc34)C(=O)NC2=O)c2ccccc21	inactive	–
CC(C)O	inactive	–
BrC1CC(Br)CC(Br)CC(Br)CC(Br)CC(Br)C1 (stereo not given)	–	8.28 µM (active)
CC(CNC(=S)[S-])NC(=S)[S-].[Zn+2] (stereo not given)	–	27.6 µM (active)
CCCCCC(C)(CC)C(=O)NC (stereo not given)	inactive	–
CCN(CC)CCCC(C)Nc1nc(C)cc(Nc2ccc3nc(C)cc(N)c3c2)n1 (stereo not given)	inactive	–
C[C@@H]1CCO[C@H]2Cn3cc(C(=O)NCc4ccc(F)cc4F)c(=O)c(O)c3C(=O)N12	inactive	–
